From PubChem BioAssay
Cycloheximide cs – counter-screen for Shiga toxin inhibitors: cycloheximide protein synthesis inhibition | max response, % | cell reporter, cycloheximide protein synthesis inhibition counterscreen | 12% of 300,000 active; in the data active means max response mostly above about 13%, no sharp cut-off; inactive means mostly below about 14%; further: read at 38.3 µM for the half of the compounds with a filed dose
FMDV inh – blocks foot and mouth disease virus; FMDV antiviral cell-based qHTS; 1.2% of 410,000 active; Potency, µM (doses to about 57.9 µM), hits mostly inhibitors; calls by dose curve; tested in HEK293T cells; further: read-out not given here; nearly all actives have a fitted effect of over 45% in size
Sm TGR block – inhibitors of Schistosoma mansoni thioredoxin glutathione reductase; 3% of 360,000 active; AID 485364; purified TGR, DTNB reduction, TNB absorbance 405 nm; Potency, µM (series often up to 114 µM), usual class: inhibitors; Q962Y6; active means well fitted inhibition curve with a large enough effect; inconclusive means small, poorly fitted or top-dose-only effect; inactive means no such curve, though single readings can be large or run the other way; further: nearly all actives have a fitted effect of over 60% in size
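Kinetic colorimetric format: TGR-catalysed, NADPH-driven DTNB reduction monitored via TNB absorbance. Enzyme dispensed at 20 nM; compound exposure 15 min at room temperature before reaction start.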
Shiga toxin inh – blocks Shiga toxin action in Vero cells; Vero cells, Shiga toxin protein synthesis inhibition reporter; inhibition, % at 38.7 µM; 9.2% of 290,000 active; AID 2315; in the data active means inhibition mostly above about 28%, no sharp cut-off; inactive means mostly below about 43%
Numbers stand for hits; . = inactive; ? = inconclusive; / = not tested or not shown; ! = repeats disagree. Hits are enriched below; roughly 12% of the tested compounds scored in any of these assays.

SMILES	Cycloheximide cs	FMDV inh	Sm TGR block	Shiga toxin inh
Cc1nn2c(=O)cc(COC(=O)C(c3ccccc3)c3ccccc3)nc2s1	/	.	.	/
Cc1ccc(O)c(NC(=O)c2cc(-c3cccs3)on2)c1	21	.	.	79
CSCC[C@H](NC(=O)[C@H](CCCNC(=N)N)NC(=O)[C@H](Cc1ccc(O)cc1)NC(=O)[C@@H]1CCCN1C(=O)CNC(=O)[C@H](CCC(=O)O)NC(=O)[C@H](CC(=O)O)NC(=O)[C@H](CCCCN)NC(=O)[C@H](CCCCN)NC(=O)[C@H](CCC(=O)O)NC(=O)[C@H](C)N)C(=O)N[C@@H](CCC(=O)O)C(=O)N[C@@H](Cc1cnc[nH]1)C(=O)N[C@@H](Cc1ccccc1)C(=O)N[C@@H](CCCNC(=N)N)C(=O)N[C@@H](Cc1c[nH]c2ccccc12)C(=O)NCC(=O)N[C@@H](CO)C(=O)N1CCC[C@H]1C(=O)N1CCC[C@H]1C(=O)N[C@@H](CCCCN)C(=O)N[C@@H](CC(=O)O)C(=O)O	.	/	/	.
O=C(O)CCc1ccc(-c2cccs2)n1CC1CCCO1 (centres undefined)	.	.	8.9µM	.
Cc1c(N2C(=O)/C(=C/c3ccccc3)SC2=S)c(=O)n(-c2ccccc2)n1C	.	.	.	.
Cc1cccc(C(=O)NCc2cn3cccc(C)c3n2)c1	/	.	.	/
COc1ccc(O)c(C2=Nc3ccccc3N=C(c3ccccc3)C2)c1	.	25µM!	.	.
COCCNC(=S)NNc1cccc(C(=O)O)c1	.	.	.	66
C/C(=N\NC(=O)c1ccc(N/N=C(\C)c2ccc(O)cc2)cc1)c1ccc(O)cc1	40.3	.	.	68.2
COc1ccc(-n2cc(CNCc3cccnc3)c(-c3cccc(F)c3)n2)cc1	.	.	.	.
Cc1cc(C)nc(-n2nc(C)c3c2N(Cc2ccccc2F)C(=O)CC3c2ccc(Cl)cc2)n1 (centres undefined)	/	.	.	/
CC(C)C(C(=O)O)N1C(=O)/C(=C/c2cccn2C)SC1=S (centres undefined)	.	.	.	.
Oc1ccccc1-c1cc(C(F)(F)F)[nH]n1	.	/	.	.
Cc1cc(C)n(CC(=O)N/N=C/c2ccc([N+](=O)[O-])s2)n1	.	.	.	.
O=C(O)CCSc1ccc2ccccc2n1	.	.	?	30!
COc1ccc(-n2c(COc3cccc(C)c3)nnc2SCC(=O)O)cc1	.	.	.	.
O=C(Nc1cccc([N+](=O)[O-])c1)c1ccc2nsnc2c1	.	.	.	.
c1cncc(-c2nc3ccccc3s2)c1	39.0	.	.	111.5
CN(C)c1cccc(C(=O)N/N=C/c2ccsc2)c1	67.0	.	.	80.3
O=C(Cn1c(=O)n2nc(-c3cccc(F)c3)nc2c2ccccc21)N1CCN(c2ccc(F)cc2)CC1	/	.	.	/
COc1cccc(CNC(=O)c2cc(S(=O)(=O)N3CCCCC3)cn2C)c1	/	.	.	/
Cc1cccc(Cn2ccc(NC(=O)c3cccnc3)n2)c1	.	.	.	.
COc1ccc(-c2noc(C3CCCN(C(=O)c4ccccc4OC)C3)n2)cc1OC (centres undefined)	23	?	.	.
CCC(Oc1ccccc1)C(=O)Nc1cc(C)on1 (centres undefined)	15	.	.	38
O=C(c1ccccc1Cl)N1c2ncnn2C2(CCCCC2)[C@@H]2CCCC[C@@H]21	/	.	.	/
SMILES	Cycloheximide cs	FMDV inh	Sm TGR block	Shiga toxin inh
Cc1ccc(CSCCNC(=O)CN(c2cc(C)ccc2C)S(C)(=O)=O)cc1	.	?	.	.
Cc1c(/C=N/NC(=O)C2(O)c3ccccc3-c3ccccc32)cnn1C	.	.	.	.
NNC(=O)CNC(c1ccccc1)c1cc(Br)ccc1NC(=O)CCN1CCOCC1 (centres undefined)	.	.	17.8µM	.
CC(C)Oc1ccc(CNC(=O)CN2C(=O)CCn3nc(-c4cn(C)c5ccccc45)cc32)cc1	/	.	.	/
CCC1CN(C(=O)Nc2ccc(C)c(F)c2)c2ccccc2S1 (centres undefined)	/	.	.	/
Cc1nc2sccn2c(=O)c1S(=O)(=O)NCc1ccc(F)cc1	/	.	.	/
O=C(COc1ccc2c3c(c(=O)oc2c1)CCC3)Nc1ccccn1	20	.	.	.
Cc1c(NC(=O)c2nc3ccccc3nc2N2CCCCC2)cccc1[N+](=O)[O-]	/	.	.	/
CCOC(=O)N1CCC(=NNC(=O)c2cc3ccccc3cc2O)CC1	.	.	.	.
CCOC(=O)N1CCN(C(=O)Nc2sc3nc4n(c(=O)c3c2C)CCC(C)CC4)CC1 (centres undefined)	.	/	2.8µM	.
Clc1nc2c(-c3ccccc3)nnn2c2ccccc12	24	.	?	.
COc1ccc(Cc2nc(-c3ccc(-n4cccc4)cc3)no2)cc1	.	.	.	.
COc1ccc(CCN2CCCC(CN(C)C(=O)c3cc(C)oc3C)C2)cc1 (centres undefined)	69	.	.	91
Cc1ccc(CN(C(=O)COc2cc(C)c(Cl)c(C)c2)c2ccccn2)o1	/	.	.	/
S=C(NCc1ccc(Cl)cc1)Nc1ccncc1	.	.	35µM	.
O=C(NC(=O)c1ccccc1)Nc1ccc(Cl)cn1	52	.	.	145
CCc1ccc(/C=C/c2c([N+](=O)[O-])c(=O)n(C)c(=O)n2C)cc1	.	16µM	.	.
Cc1ccc(C(=O)Cn2nnc(-c3cccs3)n2)cc1	31.7	.	.	79.2
N#CCCn1c2ccccc2c2nc3ccccc3nc21	.	.	.	.
COC(=O)C1=C(C)N(c2ccc(OC)c(OC)c2)C(=O)/C1=C\c1ccco1	.	.	15.8µM	.
COc1ccc(OCC(=O)N/N=C(\C)CC(=O)Nc2ccc(NC(C)=O)cc2)cc1	.	.	.	.
C=CCOc1ccc(/C=N/NC(=O)C(=O)Nc2ccccn2)cc1OC	12	.	.	.
Cc1cc2nc3c(nc2cc1C)C(O)=C3O	.	.	14µM	.
Cc1nnc(N2C(=O)C(O)=C(C(=O)c3ccco3)C2c2cccc3ccccc23)s1 (centres undefined)	.	.	?	37
Cc1ccc(OCc2cc(C(=O)N3CCC(c4ccccc4Cl)C3)no2)cc1C (centres undefined)	63	.	.	73
SMILES	Cycloheximide cs	FMDV inh	Sm TGR block	Shiga toxin inh
COc1cc(OC)cc(-c2ncc3ccccn23)c1	.	.	?	.
Cc1cc(CNC(=O)c2cccc(OC3CCN(S(=O)(=O)N(C)C)CC3)c2)on1	63.6	.	.	128.1
COc1ccc(N2C(N)=C(C#N)C(c3cccnc3)C3=C2CC(C)(C)CC3=O)cc1 (centres undefined)	.	.	10µM	.
COc1ccccc1-c1noc(-c2ccccc2)n1	49	.	.	89
Cc1ccc(C(=O)NN2C(=O)C3C4C=CC(C4)[C@@H]3C2=O)cc1 (some centres undefined)	.	.	.	.
CCCC[C@H]1CCCO[C@@](C(=O)NCCN2CCOCC2)(C(F)(F)F)C1	.	/	/	.
CCc1noc(C)c1C(=O)OCC(=O)Nc1nc(-c2ccc(F)c(F)c2)cs1	/	14µM	.	/
CC(=O)Oc1ccc(C)cc1-n1nc2ccccc2n1	60	.	.	131
Nc1ccc(Oc2ccc3c(c2)OCO3)cc1	.	.	.	.
N/C(=N\OC(=O)c1ccc(Br)cc1)c1cccc([N+](=O)[O-])c1	26	.	.	20
C/C(CC(=O)Nc1ccccn1)=N\NC(=O)c1cnccn1	44	.	.	79
O=C(CCc1nnc2n(Cc3ccccc3Cl)c(=O)c3ccccc3n12)Nc1ccc(F)cc1	/	.	.	/
Cc1ccsc1/C=C1/SC(=O)N(CC(=O)N2CCOCC2)C1=O	25	.	.	.
CN(C)C1NC(=O)c2cc(-c3ccccc3)sc2N1 (centres undefined)	17	.	.	.
O=C(/C=C/c1ccc(Cl)cc1)Nc1ccc(CN2CCOCC2)cc1	.	?	.	.
